Compound activity deposited in PubChem BioAssay by National Center for Advancing Translational Sciences (NCATS).
Rows were chosen to be rich in hits. Some 12% of all compounds tested hit in one or more screens of this group.
BAZ2B inh – blocks human BAZ2B. Q9UIF8. AlphaScreen BAZ2B-H3K14Ac peptide displacement. Potency, µM (titrated, usually from 114 µM), for the others: at the highest dose activity change, negative = inhibition, most hits filed as inhibitors. hit rate 4.4% among 360,000; note: % is set by controls: 0 for no effect and ±100 for the full control effect; nearly all actives have a fitted effect of over 60% in size
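AlphaScreen displacement: compounds (up to 110uM) incubated 30 min at room temperature with a preformed 50 nM BAZ2B/50 nM biotinylated H3K14Ac peptide complex in PBS pH 7.4 with Tween-20. Donor and acceptor beads at 10 ug/mL final added, 20 min light-protected before reading.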
G9a block – G9a (human) methyltransferase inhibition; Potency, µM (highest dose often 102 µM), without a hit: top-dose activity, negative = inhibition, most hits filed as inhibitors; hit rate 8.8% among 350,000; Q96KQ7; G9a H3K9 monomethylation, AlphaScreen, 2 h; note: % is set by controls: 0 for no effect and ±100 for the full control effect; nearly all actives have a fitted effect of over 75% in size
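Methyltransferase reactions run at room temperature for 2 h (20 nM enzyme, 500 nM biotin-H3K9 peptide, 20 uM SAM) after a 15 min compound preincubation; product detected by AlphaScreen beads and anti-H3K9me1 antibody.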
HP1b chromo inh – inhibitors of HP1-beta chromodomain binding to methylated histone tails; P83916; hit rate 0.56% among 390,000; Potency, µM (highest dose often 114 µM), without a hit: top-dose activity change, negative = inhibition, most hits filed as inhibitors; AlphaScreen HP1-beta / biotin-H3K9me3 peptide binding; note: nearly all actives have a fitted effect of over 70% in size
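AlphaScreen: HP1-beta (50 nM) preformed 30 min with biotin-H3(1-18)K9me3 peptide (50 nM) in PBS pH 7.4, 0.01% Tween-20. Compound added for 30 min at RT, then streptavidin donor/nickel chelate acceptor beads (10 ug/mL) for 30 min.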
L3MBTL1 block – L3MBTL1 (human) inhibition; Q9Y468; AlphaScreen L3MBTL1–H3K9me1 peptide binding; Potency, µM (top dose mostly 57.1 µM), without a hit: at the top dose activity, negative = inhibition, hits mostly inhibitors; hit rate 0.66% among 230,000; note: % is set by controls: 0 for no effect and ±100 for the full control effect; nearly all actives have a fitted effect of over 60% in size
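L3MBTL1 50 nM + b-AHA-H3(1-15)K9me1 75 nM, 30 min RT; compound added, 30 min RT; streptavidin donor/Ni-chelate acceptor beads 10 ug/mL each final, 30 min RT dark; AlphaScreen read.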
Sfp inh – inhibitors of Bacillus subtilis Sfp phosphopantetheinyl transferase; Biochemical Sfp PPTase activity, qHTS; Q9F4F7; Potency, µM, without a hit: largest response in the series, negative = inhibition, hits mostly inhibitors; hit rate 3.5% among 310,000;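 note: the enzyme is Sfp with the accession as filed and its product quenches rhodamine fluorescence; 0% = enzyme reaction without inhibitor and -100% = no enzyme wells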
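Compounds were incubated with enzyme (final 15 nM) for 15 min at room temperature before substrate addition started the reaction. Fluorescence at 525 nm excitation, 598 nm emission was recorded immediately and after 30 minutes.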
JMJD2A Tudor inh – blocks the human JMJD2A Tudor domain. hit rate 4.4% among 390,000. O75164. AlphaScreen JMJD2A-Tudor / H3K4me3 peptide binding. AID 504339. Potency, µM (series often up to 114 µM), for inactives: at the top dose activity change, negative = inhibition, actives largely listed as inhibitors; note: % is set by controls: 0 for no effect and ±100 for the full control effect; nearly all actives have a fitted effect of over 50% in size
Target sequence (O75164 whole entry, looked up, the tested form may be a part): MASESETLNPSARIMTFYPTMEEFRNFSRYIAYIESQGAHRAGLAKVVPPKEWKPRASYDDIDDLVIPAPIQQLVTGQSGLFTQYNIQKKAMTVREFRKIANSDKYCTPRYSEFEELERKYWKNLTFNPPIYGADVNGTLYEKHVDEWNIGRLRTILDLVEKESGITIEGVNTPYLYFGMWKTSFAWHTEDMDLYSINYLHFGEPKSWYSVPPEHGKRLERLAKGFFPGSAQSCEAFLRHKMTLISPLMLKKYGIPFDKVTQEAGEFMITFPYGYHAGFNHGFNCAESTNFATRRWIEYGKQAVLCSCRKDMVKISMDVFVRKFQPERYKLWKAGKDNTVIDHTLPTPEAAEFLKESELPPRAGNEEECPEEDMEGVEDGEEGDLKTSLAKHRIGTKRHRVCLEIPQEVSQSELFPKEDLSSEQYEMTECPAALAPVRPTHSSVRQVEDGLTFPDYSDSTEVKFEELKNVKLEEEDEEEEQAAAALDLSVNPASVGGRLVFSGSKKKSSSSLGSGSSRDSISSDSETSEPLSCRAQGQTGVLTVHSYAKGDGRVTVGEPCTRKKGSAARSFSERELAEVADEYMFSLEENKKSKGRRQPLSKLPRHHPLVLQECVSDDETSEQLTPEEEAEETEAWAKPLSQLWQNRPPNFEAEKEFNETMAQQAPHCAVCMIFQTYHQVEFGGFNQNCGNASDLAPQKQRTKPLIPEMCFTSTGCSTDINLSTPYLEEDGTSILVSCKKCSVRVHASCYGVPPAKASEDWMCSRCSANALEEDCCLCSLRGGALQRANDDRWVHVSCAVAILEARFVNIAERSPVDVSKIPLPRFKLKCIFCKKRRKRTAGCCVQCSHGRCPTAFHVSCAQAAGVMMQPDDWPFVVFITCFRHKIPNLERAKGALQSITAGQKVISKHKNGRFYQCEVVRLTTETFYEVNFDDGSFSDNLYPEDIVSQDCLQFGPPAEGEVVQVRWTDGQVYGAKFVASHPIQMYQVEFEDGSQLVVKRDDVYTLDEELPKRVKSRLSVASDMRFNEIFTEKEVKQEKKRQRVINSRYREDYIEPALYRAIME
Starred values were filed as active, the others as inactive; ? = inconclusive; · = no result shown; ! = a repeat was not active; [ ] = dose if it differs, or a comment. Calls come from the whole dose curve; as a rule, active = well fitted curve in the direction sought with a large enough effect; inconclusive = small, poorly fitted or top-dose-only effect, or another doubt; inactive = no such curve, though single readings can be large; an effect the other way counts as inactive or inconclusive. Potency is the fitted concentration of half-maximal effect.

SMILES | BAZ2B inh | G9a block | HP1b chromo inh | L3MBTL1 block | Sfp inh | JMJD2A Tudor inh
CCn1c2ccccc2c2cc(NC(=O)CNCC3CCCO3)ccc21 (stereo not given) | 50.1µM* | 12.6µM* | ? | -12.3% | -32.3% | -27.1%[11.4 µM]
CC(C)NC(=O)CCCOc1ccc(Cl)cc1Cl | -4.2% | 13.8% | 31.4% | · | -1.0% | -5.4%
Cc1cccc(N2CCN(C(=O)c3cccn4c(=O)c5cc(Cl)ccc5nc34)CC2C)c1 (stereo not given) | -11.4% | 6.0%[59 µM] | ? | · | · | ?
CCOc1ccc(N(CC)C(=O)CSc2n[nH]c(-c3ccccc3)n2)cc1 | 0.0% | 6.1%[59 µM] | 10.8%[57 µM] | · | · | -8.1%
CS(=O)(=O)N1CCC2(CCCN(C(c3ccccc3)c3ccccc3)C2)CC1 | · | -2.3%[12.7 µM] | · | · | 12.7% | ·
COc1cc(/C=C2\CCCc3c2nc2ccccc2c3C(=O)O)cc(OC)c1O | -16.4% | · | 1.8% | -2.7% | 11.2µM* | ?
c1ccc(-c2nnc(-c3ccccn3)s2)nc1 | ? | -117.0%[59 µM] | -15.5% | · | 89.1µM* | ?
CCOC(=O)c1ccc(N2C(=O)c3n[nH]c(-c4cccs4)c3C2c2cccc(F)c2)cc1 (stereo not given) | · | -46.2%[59 µM] | 20.4% | · | · | ?
Cc1cc(=O)n2nc(N(C)CC(=O)NCc3ccccc3C)sc2n1 | 1.2% | 0.0%[59 µM] | 21.4% | · | · | -4.4%
CCc1ccc(-n2nc3ccc(NC(=O)c4ccc(C#N)cc4F)cc3n2)cc1 | -14.1% | ? | 41.2% | · | · | -2.2%
Cc1ccc(Cl)cc1N1CCN(c2cccc[n+]2C)CC1 | ? | ? | 13.4% | 9.1% | -1.9% | -2.1%
S=c1[nH]nc2sc3ccccc3n12 | · | · | -30.7% | · | · | 1.12µM*
O=C(CCN1C(=O)/C(=C\c2ccccc2)SC1=S)N1CCOCC1 | -0.5% | -3.1% | 26.6% | · | 10.5% | -12.4%
O=C(COc1ccccc1)Nc1ccccc1F | 0.5% | -4.4%[0.501 µM] | 71.2% | -5.7%[2.29 µM] | -0.8% | 1.4%
O=C(Nc1cccc(-c2ccc(N3CCCCC3)nn2)c1)c1ccc(Br)o1 | -6.2% | 28.2µM* | 7.0% | -19.0% | · | -15.2%
O=C(c1ccc(S(=O)(=O)NCC2CCCO2)cc1)N1CCc2ccccc21 (stereo not given) | 4.1% | -8.4%[59 µM] | 5.0% | -10.8%[11.4 µM] | 8.1% | -14.9%
CC(C)c1ccc2c(c1)CCC1C(C)(CN)CCCC21C (stereo not given) | 1.1% | 26.3%[59 µM] | 18.0% | · | 11.2µM* | -16.2%
Cc1ccc(S(=O)(=O)NNc2nc3ccccc3nc2C(F)(F)F)cc1 | 44.7µM* | 1.41µM* | -84.7% | · | 11.2µM* | 35.5µM*
O=C(COc1ccc(Br)cc1Cl)NC(=S)N1CCc2ccccc21 | 10.7% | 15.3%[59 µM] | 13.1% | -2.8% | 0.1% | -6.2%
COc1ccccc1NC(=O)c1nnn(-c2ccc(F)cc2)c1C | 0.8% | 11.1%[59 µM] | 26.8% | · | · | -5.5%
Cc1cc(NC(=O)CN2CCN(c3cccc(Cl)c3)CC2)no1 | -17.7% | -4.2% | 16.4% | 12.4% | 13.4% | -14.4%
O=C(CSc1nc2ccccc2c(=O)n1CCC(=O)N1CCN(c2ccccc2)CC1)NCC1CCCO1 (stereo not given) | -23.6% | -13.3%[59 µM] | -2.6% | · | 0.4% | 56.2µM*
COC(=O)c1cc(NCc2ccccc2F)ccc1N1CCOCC1 | -12.1% | 44.7µM* | 8.5% | -6.2% | -11.2% | -24.5%
S=C(Nc1ccccc1)c1ccccn1 | 35.5µM* | 13.0%[12.7 µM] | ? | · | 44.7µM*! | 56.2µM*
CNC(=O)[C@@]1(C)C=C[C@@H](Cc2ccccc2)N1C(=O)OC | -16.3% | 79.4µM* | 0.1% | -8.2% | 2.0% | -23.9%
SMILES | BAZ2B inh | G9a block | HP1b chromo inh | L3MBTL1 block | Sfp inh | JMJD2A Tudor inh
COc1ccc(C2=NN(C(=O)c3ccccc3)C(c3ccc(OC)c(OC)c3)C2)c(OC(C)=O)c1 (stereo not given) | -30.8% | -33.8% | · | · | -5.4% | ·
Cc1ccc(CNC(=O)Nc2ccc(OC(F)(F)F)cc2)n1C | ? | 50.1µM* | -2.5% | · | 5.6% | -35.5%
CCc1ccc2c(c1)c(=O)c(S(=O)(=O)c1ccc(F)cc1)cn2CC(=O)Nc1ccccc1OC | -7.6% | 2.1%[59 µM] | 14.0% | · | · | -18.9%
COc1ccc(N2CC(NC(=O)COc3ccccc3F)CC2=O)cc1OC (stereo not given) | -1.8% | 7.3%[59 µM] | -11.2% | · | · | -13.6%
CCOC(=O)c1cccc(NC(=O)CSc2nnc(CNc3ccc(C)cc3)n2CC)c1 | 50.1µM* | ? | 12.6% | -5.9% | 0.0% | -24.4%
CC(Sc1nnc(-c2cc3ccccc3o2)n1-c1ccccc1)C(=O)O (stereo not given) | 5.9% | 8.91µM* | 29.8% | 2.9% | 4.1% | -17.8%
Oc1ccc(Cl)cc1C=NN1CCCCCC1 | · | · | -18.3% | · | · | 56.2µM*
Cc1cc(C)c2sc(N(CCCN(C)C)C(=O)c3ccc(S(=O)(=O)N(C)Cc4ccccc4)cc3)nc2c1 | ? | 39.8µM* | ? | -1.4% | · | ?
Cc1cc(C(F)(F)F)n2[nH]c(=O)c(N=Nc3ccccc3)c2n1 | -26.0% | ? | 6.9% | · | -13.2% | 28.2µM*
COc1ccc(N(C(=O)/C=C\C(=O)Nc2ccc(Cl)cc2)C(C(=O)NCc2ccco2)c2ccc(C)cc2)cc1 (stereo not given) | ? | 11.2µM* | 19.1% | · | · | -33.6%
CCOC(=O)C1=C(C)N(CCCCCC(=O)O)C(=O)NC1c1ccc(Br)cc1 (stereo not given) | -7.4% | 50.1µM* | 21.2% | 5.5% | 14.4% | ?
CCc1ccc(OCC(=O)N(Cc2ccc(C)cc2)Cc2ccco2)cc1 | 97.7% | 125.2%[59 µM] | 125.0% | · | · | 62.5%
